Source: publication PMC5540273 (PLoS ONE, 2017)
Read-outs that look alike come from different tables or passages of the source.

Columns and labels:
[1] = system: PIP5K1A; conditions: concentration: 1 μM, replicates: in singlicate; n = 1
[2] = system: PIP5K1C; conditions: concentration: 1 μM, replicates: in singlicate; n = 1
[3] = system: PIP5K2B; conditions: concentration: 1 μM, replicates: in singlicate; n = 1
[4] = system: T1, PIP5K2C; conditions: concentration: 1 μM, replicates: in singlicate; n = 1
T1 construct: gene PIP4K2C

[5] = system: T2, PKAC-alpha; conditions: n = 1
T2 construct: gene PRKACA

[6] = system: T3, PKAC-beta; conditions: n = 1
T3 construct: gene PRKACB

[7] = system: PKMYT1; conditions: concentration: 1 μM, replicates: in singlicate; n = 1
[8] = system: PKN1; conditions: n = 1
[9] = system: PKN2; conditions: concentration: 1 μM, replicates: in singlicate; n = 1
[10] = system: PLK1; conditions: concentration: 1 μM, replicates: in singlicate; n = 1
[11] = concentration: 1 μM, replicates: in singlicate
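Also: KINOMEscan kinase panel screen.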

| Compound | %Inh [1] [%] | %Inh [2] [%] | %Inh [3] [%] | %Inh [4] [%] | %Inh [5, 11] [%] | %Inh [6, 11] [%] | %Inh [7] [%] | %Inh [8, 11] [%] | %Inh [9] [%] | %Inh [10] [%] | %Inh ([5]; 1 µM) [%] | %Inh ([6]; 1 µM) [%] | %Inh ([8]; 1 µM) [%] |
| --- | --- | --- | --- | --- | --- | --- | --- | --- | --- | --- | --- | --- | --- |
| Cl.NC(=O)c1cccc(Nc2nccc(Nc3ccc(Oc4c(Cl)cccc4Cl)c(Cl)c3)n2)c1 [GW659009] | 0 | 19 | 97.4 | 64 | 0 | 0 | 0 | 59 | 0 | 0 |  |  |  |
| C[C@@H]1CC[C@@H](C(=O)Nc2ccccc2)CN1c1cc(-c2ccc3c(N)n[nH]c3c2)nc(N)n1 [GSK2286062] | 0 | 18 | 3 | 4 | 0 | 0 | 16 | 0 | 0 | 0 |  |  |  |
| Nc1n[nH]c2cnc(-c3ccccc3)cc12 [SB-642124] | 40 | 0 | 32 | 18 | 0 | 0 | 15 | 0 | 31 | 0 |  |  |  |
| Cc1ccc(C(=O)N2CC[C@@H](O)C2)cc1-n1c(C)cc(OCc2ccc(F)cc2F)c(Br)c1=O | 0 | 50 | 0 | 38 | 3 | 0 | 0 | 16 | 0 | 0 |  |  |  |
| COc1ccc(CNC(=O)NC2CCN(c3ccnc(Nc4ccc(F)cc4)n3)CC2)cc1 [GSK1379788] | 5 | 57 | 4 | 9 | 0 | 0 | 0 | 0 | 0 | 0 |  |  |  |
| COc1cc(Nc2nccc(N3CCC(NC(=O)c4cc5ccccc5s4)C3)n2)cc(OC)c1OC (stereo not shown) [GSK1379760] | 26 | 52 | 15 | 92.6 | 18 | 0 | 0 | 0 | 1 | 17 |  |  |  |
| CCn1c(-c2nonc2N)nc2c(C#CC(C)(C)O)ncc(OCCCCN)c21.O=C(O)C(F)(F)F.O=C(O)C(F)(F)F [GSK507274] | 26 | 0 | 6 | 0 |  |  | 0 |  | 0 | 5 | 92.5 | 95.6 | 5 |
| O=C(Nc1cccc(-c2nn3ccccc3c2-c2ccnc(Nc3cccc(C(F)(F)F)c3)n2)c1)c1c(F)cccc1F [GSK292658] | 0 | 0 | 5 | 10 | 0 | 13 | 0 | 11 | 0 | 0 |  |  |  |
| Fc1ccc(-c2ncn(C3CCNCC3)c2-c2ccnc(Oc3ccc(-c4ccccc4)cc3)n2)cc1 [SB-245391] | 14 | 24 | 0 | 20 | 35 | 31 | 9 | 0 | 18 | 35 |  |  |  |
| Cc1ccc(C(=O)Nc2ccc(Nc3ccnc4cc(-c5nccs5)ccc34)cc2O)cc1.Cl [GW494702] | 0 | 9 | 0 | 28 | 0 | 0 | 0 | 0 | 0 | 1 |  |  |  |
| Cl.c1ccc(-c2ccc3c(Nc4ccc5[nH]ncc5c4)ccnc3c2)nc1 [GW440137] | 18 | 30 | 0 | 55 | 0 | 0 | 0 | 15 | 0 | 0 |  |  |  |
| COc1cc2c(cc1OCCN1CCNCC1)ncc1c3ccc(C#N)cc3[nH]c21 | 58 | 1 | 46 | 16 | 0 | 0 | 0 | 61 | 41 | 28 |  |  |  |
| Cl.Cl.NCC(NC(=O)c1cc(-c2ccccc2)c(-c2ccnc3[nH]ccc23)s1)c1ccccc1 (stereo not shown) [GSK1321561] | 8 | 50 | 14 | 7 | 98.3 | 97 | 3 | 25 | 19 | 5 |  |  |  |
| O=C(NC1CCN(c2ccnc(Nc3ccc(F)cc3)n2)C1)c1cc2ccccc2s1 (stereo not shown) [GSK1379716] | 7 | 60 | 0 | 42 | 0 | 0 | 6 | 0 | 0 | 7 |  |  |  |
| O=C(Nc1n[nH]c2nc(-c3ccc(O)cc3)ccc12)C1CC1 [SB-710363] | 21 | 83 | 56 | 0 | 0 | 18 | 0 | 19 | 23 | 0 |  |  |  |
| Cc1cccc(Nc2nc(N[C@H]3CCNC3)ncc2C(N)=O)c1.Cl [GSK2197149] | 47 | 76 | 65 | 0 | 19 | 0 | 0 | 3 | 14 | 0 |  |  |  |
